STK33 inh – human STK33 kinase inhibition; Q9BYT3; ADP-Glo luminescence, MBP substrate; inhibition, % at 12.5 µM; hit rate 0.44% among 27,000; AID 2322; in the data active = inhibition above about 20%
Target sequence (Q9BYT3 whole entry, looked up): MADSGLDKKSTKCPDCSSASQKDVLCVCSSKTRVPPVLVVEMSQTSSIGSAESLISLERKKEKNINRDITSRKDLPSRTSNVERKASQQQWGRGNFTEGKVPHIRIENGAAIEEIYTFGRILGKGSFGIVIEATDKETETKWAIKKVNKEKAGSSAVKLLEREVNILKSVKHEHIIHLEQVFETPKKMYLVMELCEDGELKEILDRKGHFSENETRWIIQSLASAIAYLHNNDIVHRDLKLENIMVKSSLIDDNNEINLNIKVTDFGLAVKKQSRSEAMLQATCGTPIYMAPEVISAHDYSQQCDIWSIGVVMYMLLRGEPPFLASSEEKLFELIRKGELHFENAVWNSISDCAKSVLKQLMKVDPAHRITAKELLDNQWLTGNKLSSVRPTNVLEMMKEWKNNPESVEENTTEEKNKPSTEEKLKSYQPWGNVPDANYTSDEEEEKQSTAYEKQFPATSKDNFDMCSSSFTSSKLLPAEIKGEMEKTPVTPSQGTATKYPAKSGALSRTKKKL
NOMO-1 viab – STK33 inhibitor candidate reducing NOMO-1 cell viability. NOMO-1 AML viability, CellTiter-Glo luminescence, 72 h. inhibition, % (concentration not given with the values). hit rate 7.5% among 37,000. AID 2330; in the data active = inhibition above about 80%
p53 PUMA act – re-activators of the mutant p53 pathway | SW480 PUMA-promoter luciferase, p53 mutant reactivation | activation, % at 9.98 µM | hit rate 1.5% among 28,000 | AID 624151; in the data active = activation above about 52%
MITF inh – blocks MITF activity | TRPM1 promoter luciferase, luminescence, 24 h | inhibition, % (concentration not given with the values) | hit rate 0.28% among 37,000 | AID 2240; in the data active = inhibition above about 85%;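 note: human melanocyte line stably carrying TRPM1 promoter luciferase reporter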
Numbers without * were called inactive. Only a selection was taken, and hits are over-represented in it overall.

Results for CC1C2CC(CC1(C)C)N(C(=O)c1ccc(N3C(=O)c4ccccc4C3=O)cc1)C2 (configuration not stated) ?
p53 PUMA act: -18

How did Cc1ccc(N(CC(N)=O)S(=O)(=O)c2ccc(Cl)cc2)cc1C do in these assays?
STK33 inh: -6; NOMO-1 viab: 30; p53 PUMA act: 6; MITF inh: -8

How did O=C(COc1ccccc1[N+](=O)[O-])Nc1cccc(Cl)c1N1CCOCC1 do in these assays?
STK33 inh: 4; NOMO-1 viab: 83*; p53 PUMA act: -34; MITF inh: 55

Results for Oc1c(C(Nc2ccccn2)c2cccc(OC3CCCC3)c2)ccc2cccnc12 (configuration not stated) ?
STK33 inh: 4; NOMO-1 viab: 114*; p53 PUMA act: -61; MITF inh: 66

How did NC[C@@H]1O[C@H](C23CC4CC(CC(C4)C2)C3)Cc2c1ccc(O)c2O do in these assays?
STK33 inh: -2; NOMO-1 viab: 107*; p53 PUMA act: -5; MITF inh: 1

What do the screens show for `C[C@H](CO)N1C[C@H](C)[C@H](CN(C)Cc2ccc(-c3ccccc3)cc2)Oc2ccc(NC(=O)CCCCCC(=O)Nc3ccccc3N)cc2C1=O`?
NOMO-1 viab: 65; MITF inh: 6

Results for COc1cccc(N(CC(=O)Nc2c(C)n(C)n(-c3ccccc3)c2=O)S(C)(=O)=O)c1 ?
STK33 inh: 0; NOMO-1 viab: -3; p53 PUMA act: 1; MITF inh: 4

Results for C=CCN1C(=O)C(O)(CC(=O)c2ccc(C)o2)c2ccccc21 (configuration not stated) ?
STK33 inh: 7; NOMO-1 viab: 27; p53 PUMA act: 10; MITF inh: 3

What do the screens show for `CN(C)CCCNc1ncnc(N)c1[N+](=O)[O-]`?
STK33 inh: 4; NOMO-1 viab: -5; p53 PUMA act: -1; MITF inh: -13

What do the screens show for `C[C@H](CO)N1C[C@H](C)[C@H](CN(C)Cc2ccc(C(F)(F)F)cc2)Oc2c(NC(=O)Nc3ccc4c(c3)OCO4)cccc2C1=O`?
NOMO-1 viab: inconclusive; MITF inh: 9

What do the screens show for `Cc1nn(Cc2cccc(C(=O)NC(=O)Nc3ccc(Cl)cc3)c2)c(C)c1Br`?
NOMO-1 viab: 107*; MITF inh: 1

Bioassay records deposited in PubChem by Broad Institute.
